Assay outcomes from PubChem BioAssay.
This is a sample that favours compounds with a hit; in the whole collection about 19% have one here.
HT1080 IDH1KD tx = HT-1080 IDH1 knockdown cell toxicity (counter line). HT-1080 IDH1 knockdown viability, ATP luminescence, 48 h. Potency, µM (doses to about 46.1 µM), for inactives: at the highest dose activity, negative = toxicity, usual class: cytotoxic. actives 2% (n = 360,000);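 also: potency is read from the fitted curve at half-maximal effect; 0% = DMSO wells and -100% = cell-free medium wells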
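IDH1KD HT-1080 cells, 750/well, RPMI + 5% FBS; compound pinned after 2 h settling; 48 h, 37 °C; CellTiter-Glo luminescence; % activity normalised to DMSO and no-cell wells; curves fitted, classed by r2 and efficacy.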
IL-1B inflam inh = blocks inflammasome-driven IL-1 beta release; actives 4.7% (n = 360,000); activity change, % at 57.5 µM; THP-1 LPS/ATP IL-1B secretion, AlphaLISA, 16 h; hits give low values; in the data active = activity change below about -50%; inconclusive = mostly about -30% to -49%
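THP-1 cells pretreated 1 hr with compounds (up to 57.5 uM final), then stimulated with LPS (250 ng/mL final) plus ATP (1.25 mM final); secreted IL-1B measured by AlphaLISA after 16 hr, decreased signal indicating inhibition.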
TDP1 cell noCPT = qHTS for Inhibitors of human tyrosyl-DNA phosphodiesterase 1 (TDP1): qHTS in cells in absence of CPT. actives 15% (n = 420,000). DT40 Tdp1-/- hTDP1 cells, no CPT, ATP luminescence, 48 h. Potency, µM (top dose mostly 46.2 µM), inactives show top-dose activity change, negative = growth inhibition, usual class: inhibitors; also: potency is read from the fitted curve at half-maximal effect; nearly all actives have a fitted effect of over 55% in size
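Chicken DT40 Tdp1-/- cells complemented with human TDP1, screened without camptothecin (DMSO vehicle only), 400 cells/well. Compounds pin-transferred, cells incubated at 37 °C for at least 48 hr. Growth read as ATP-dependent luminescence (CellTiter-Glo, 30 min at RT).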
TDP1 cell CPT = DT40-hTDP1 cell growth loss with CPT. chicken DT40 Tdp1-/-;hTDP1 cells + 20 nM CPT, ATP luminescence, 48 h. Potency, µM (highest dose often 46.2 µM), for inactives: at the highest dose activity change, negative = growth inhibition, most hits filed as inhibitors. actives 12% (n = 420,000); also: potency is read from the fitted curve at half-maximal effect; nearly all actives have a fitted effect of over 55% in size
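Cell growth measured by CellTiter-Glo luminescence after a minimum 48 h, 37 C compound exposure with 20 nM CPT in Tdp1-knockout DT40 cells stably expressing hTDP1, seeded 400/well; qHTS titration format.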
HT1080-NT tox = kills 2HG-producing HT-1080-NT fibrosarcoma cells. HT-1080-NT fibrosarcoma viability, CellTiter-Glo ATP luminescence, 48 h. Potency, µM (top dose mostly 46.1 µM), for the others: top-dose activity, negative = less viability, actives largely listed as cytotoxic. actives 1.6% (n = 360,000);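 also: NT is the 2HG producing partner of a matched IDH1 knockdown line; potency is read from the fitted curve at half-maximal effect; 0% = DMSO-treated cells and -100% = media-only wells without cells; nearly all actives have a fitted effect of over 55% in size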
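Luminescent CellTiter-Glo readout after 48 hours of compound exposure at 37 degrees C defined viability of HT-1080-NT cells. Activity was normalized to DMSO wells and cell-free media wells; concentration-response curves were fitted and assigned curve classes.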
* = called active by the depositor; ? = inconclusive; . = no result shown; [ ] = another dose, or the depositor's remark. Unless noted, calls follow the shape of the dose curve; as a rule, active = well fitted curve in the direction sought with a large enough effect; inconclusive = small, poorly fitted or top-dose-only effect, or another doubt; inactive = no such curve, though single readings can be large; an effect the other way counts as inactive or inconclusive. Unless noted, % is scaled to controls: 0 for no effect and ±100 for the full control effect.

SMILES	HT1080 IDH1KD tx	IL-1B inflam inh	TDP1 cell noCPT	TDP1 cell CPT	HT1080-NT tox
COC(=O)c1sccc1S(=O)(=O)NCc1ccc(S(N)(=O)=O)cc1	-6%	-14	-20%	2%	-7%
Cc1cc(Oc2nc3c(C)cccn3c(=O)c2/C=C(\C#N)S(=O)(=O)c2ccccc2)ccc1Cl	13%	6	?	13µM*	3%
CC(C)CN1C(=O)CSCC1(C)C(=O)NC(C)C (centres undefined)	-5%	-68*	4%	31%	4%
CCOC(=O)c1nc(Nc2ccc(OC)cc2)c2ccccc2n1	-4%	34	21µM*	?	5%
COc1ccccc1CN1CCCC2(CCN(C(=O)c3cccn3C)CC2)C1	.	.	-14%	3%	.
COc1cccc(C2C=C(c3ccccc3)Nc3c(C(=O)Nc4ccccc4)cnn32)c1OC (centres undefined)	.	.	15µM*	16µM*	.
COc1cccc(NC(=O)C2(C)CCN2Cc2cccc(OC)c2F)c1 (centres undefined)	?	-17	21µM*	?	-18%
CCCC(=O)n1nc(-c2ccco2)nc1N	17%	9	0%	5%	15%
O=C(C[C@H]1C/C=C/CC[C@@H](Cc2ccc(F)cc2)C(=O)O[C@@H](c2ccccc2)CNC1=O)NCCO	1%	11	?	?	0%
O=C(c1ccc(CNS(=O)(=O)c2ccc(F)cc2)cc1)N1CCCCCC1	3%	20	15µM*	?	3%
CC(C)c1cc(C(=O)Nc2sc3c(c2C#N)CCC3)no1	?	5	23µM*	?	-20%[9.24 µM]
CCOc1ccc(N2CC(c3nc4ccccc4n3Cc3cccc(Cl)c3)CC2=O)cc1 (centres undefined)	.	.	16µM*	?	.
CN(C)CC1CCC/C(=C\c2ccc(OC(=O)c3ccc(Cl)cc3)cc2)C1=O (centres undefined)	2.9µM*	-100*	0.41µM*	0.52µM*	?
O=C1Nc2ccccc2OCc2c1cccc2[N+](=O)[O-]	4%	66	3%	1%	10%
Cc1ccc2nc(N3CCCCCC3)c(CN(CC3CCCO3)C(=O)c3cncs3)cc2c1 (centres undefined)	.	.	-23%	-6%[9.04 µM]	.
CCCn1c2c(c(O)c(C(=O)Nc3nccs3)c1=O)CCCC2	7%	43	?	6%	13%
COc1ccc(COc2ccsc2C(=O)Nc2ccc(Cl)cc2)cc1	?	48	?	?	?
O=C(N/N=C/c1ccc([N+](=O)[O-])o1)c1ccc2c(c1)OCO2	?	-6	5.8µM*	2.3µM*	?
Cc1cc(C)cc(NC(=S)Nc2ccc3cn[nH]c3c2)c1	24%	-53*	?	-23%	17%
CCCN(CC(=O)Nc1cc(Cl)ccc1Cl)C(=O)CN1C(=O)C2CCCCC2C1=O (centres undefined)	-7%	0	-18%	-6%	1%
COC(=O)C[C@H]1c2cc(C(F)(F)F)ccc2S(=O)(=O)N1C(C)C	.	.	?	-8%	.
CO/N=C(\C(=O)N[C@@H]1C(=O)N2C(C(=O)O)=C(CSC(=O)c3ccco3)CS[C@H]12)c1csc(N)n1	.	.	-12%	20%	.
O=C(Nc1ccc2nc3n(c(=O)c2c1)CCCCC3)C(=O)N1CCN(c2ccc(F)cc2)CC1	-8%	-29	?	?	-21%
CC1(C(=O)NS(=O)(=O)c2cccc(Cl)c2)CCN1C(=O)C1CCCCC1 (centres undefined)	18%	38	7%	9%	4%
CC(C)CN(C)c1ccc(/C=C2\C=Cc3ccccc32)cc1	.	.	2.5µM*	2.8µM*	.
SMILES	HT1080 IDH1KD tx	IL-1B inflam inh	TDP1 cell noCPT	TDP1 cell CPT	HT1080-NT tox
O=C(C1CCN(Cc2cc(Cl)ccc2O)CC1)N1CCN(Cc2ccccc2)CC1	-23%	-6	21µM*	?	-12%
CCOC(=O)c1cccc(NC(=S)NCc2ccc(C)cc2)c1	-2%	-2	-3%	-4%	-12%
CC1Cc2cc(C3(O)C(=O)c4ccccc4C3=O)ccc2N1 (centres undefined)	?	10	1%	6%	0%
O=C(Cc1ccc(-c2ccccc2)cc1)NCCS(=O)(=O)N1CCN(c2ccccc2F)CC1	.	.	15µM*	10µM*	.
O=C(O)COc1ccc(/C=C/c2nc(-c3ccccc3O)n[nH]2)cc1	12%	2	8%	2%	4%
CCCCCC(=O)N1C[C@@H](n2cc(-c3ccc(F)cc3)nn2)[C@H](O)C[C@@H]1c1ccc(OC)cc1	?	-29	?	?	18µM*
Cc1ccc(-c2noc(C(C)NS(=O)(=O)c3ccc(C)cc3)n2)cc1 (centres undefined)	.	.	21µM*	?	.
Cc1cc(C)n2c(Nc3c(C)cccc3C)c(-c3cccnc3)nc2n1	9%	0	-19%	6%	8%
Nc1ccc(CCNc2ncnc3c2ncn3[C@@H]2O[C@H](CO)[C@@H](O)[C@H]2O)cc1	-4%	-12	?	2%	-5%
COc1ccc(Cl)cc1NC(=O)c1ncn(-c2ccccc2)n1	.	.	?	-22%	.
Cc1ccc(C)c(S(=O)(=O)NCc2ccc(C(=O)N3CCN(c4ccccc4)CC3)cc2)c1	-5%	-63*	?	?	-2%
COc1cccc(C(=O)N2CCC(C(=O)NCc3ccco3)CC2)c1	5%	0	-3%	17%	14%
Cc1c(C(=O)NCc2cccc(F)c2)oc2c1-c1[nH]ncc1CC2	.	.	?	-18%	.
CCCCCCCCCCC[N+](C)(C)CC/C=C1/c2ccccc2Sc2ccc(Cl)cc21	?	-67*	2.6µM*	5.8µM*	?
COc1ccc(CNC(=O)c2ccccc2SCC(=O)N2CCCC2)cc1OC	-4%	-1	-7%	2%	-11%
CC(=O)N1CCN(C(=O)c2cc(S(=O)(=O)N3CCN(c4ccccc4)CC3)ccc2Cl)CC1	7%	23	10µM*	?	9%
CC(=O)N1c2ccc(S(=O)(=O)NCC3CCC(C(=O)Nc4ccccc4C)CC3)cc2CC1C (centres undefined)	.	.	21µM*	26µM*	.
